Reference: the supplement of paper PMC12532568
Counter-ions that a name gives are not always drawn.

system: Danio rerio larvae Tg(actc1b:ZsGreen-LC3), 3 dpf; experiment: LC3 puncta relative area vs vehicle, without NH4Cl (log2 fold change); higher = more autophagosomes; settings: 10 µM; treatment time 16 h; NH4Cl: none
Experimental: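 Transgenic Tg(actc1b:ZsGreen-map1lc3) zebrafish larvae (2 dpf) were treated for 16 h with Tocris library compounds at 10 µM (n = 12 larvae per compound). Skeletal-muscle LC3 puncta area relative to body area was measured by high-content confocal imaging before and after 4 h of 100 mM NH4Cl (autophagic flux), normalised to vehicle (DMSO), and reported as log2 fold change.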

SMILES	LC3 puncta (log2)
C=C1C(=O)O[C@H]2[C@H]1CC/C(C)=C/CC[C@@]1(C)O[C@@H]21 [Parthenolide]	0.0168
CCN(CC)CCOc1ccc(Cc2ccccc2)cc1 [DPPE fumarate]	0.714
CC(C)NCC(O)c1ccc2ccccc2c1 (stereo not given) [Pronethalol hydrochloride]	0.437
CC(=O)N[C@@H](Cc1c[nH]c2ccccc12)C(=O)OCc1cc(C(F)(F)F)cc(C(F)(F)F)c1	0.214
O=S(=O)(c1cccc2c(Cl)cccc12)N1CCCNCC1 [ML 9 hydrochloride]	0.232
COc1ccccc1N1CCN(CCCCN2C(=O)c3ccccc3C2=O)CC1 [NAN-190 hydrobromide]	0.201
O=[N+]([O-])c1cccc2cn[nH]c12 [7-Nitroindazole]	0.16
O=C(O)c1cc(O)c2ccc(Cl)cc2n1 [7-Chlorokynurenic acid]	0.0331
CC1(C(=O)O)NCCc2cc(O)c(O)cc21 (stereo not given) [Salsolinol-1-carboxylic acid]	0.463
COc1ccc2[nH]c(-c3ccccc3)c(CCNC(C)=O)c2c1 [2-Phenylmelatonin]	0.513
COC(=O)C1=C(C)NC(C)=C(C(=O)OCCSc2ccccc2)C1C (stereo not given)	0.00326
Nc1cc(N2CCCCC2)nc(N)[n+]1[O-] [Minoxidil]	0.233
CC(C)Oc1ccc2c(=O)c3cc(C(=O)O)ccc3oc2c1	0.473
c1ccc(CN2CCC3(CCc4ccccc43)CC2)cc1 [L-693,403 maleate]	-0.0234
Brc1c(NC2=NCCN2)ccc2nccnc12	0.438
O=c1nc2ccccc2c2n1CC(CN1CCN(c3ccccc3)CC1)N2 (stereo not given)	0.0176
CCCCOc1cc(CC2CNC(=O)N2)ccc1OC (stereo not given)	-0.122
NC(=O)CCCCn1ccc(NC(N)=NCC(F)(F)F)n1	0.486
Fc1ccc(C(c2ccc(F)cc2)N2CCN(C/C=C/c3ccccc3)CC2)cc1 [Flunarizine dihydrochloride]	0.219
CN(C)CCCn1cc(C2=C(c3c[nH]c4ccccc34)C(=O)NC2=O)c2ccccc21	0.584

SMILES	LC3 puncta (log2)
N[C@H](C(=O)O)c1ccc(C(=O)O)c(O)c1 [(S)-4-Carboxy-3-hydroxyphenylglycine]	-0.331
O=C1CC2(CCCC2)CC(=O)N1CCNCC1COc2ccccc2O1 (stereo not given)	0.301
Cc1noc(NS(=O)(=O)c2ccc(N)cc2)c1C [Sulfisoxazole]	0.239
S=C(S)N1CCCC1 [Pyrrolidinedithiocarbamate ammonium]	0.439
CCOC(=O)C1=C[C@]2(CC)CCCN3CCc4c(n1c1ccccc41)[C@@H]32 [Vinpocetine]	0.406
CC(C)NC[C@H](O)COc1ccc(CC(N)=O)cc1 [(S)-(-)-Atenolol]	0.12
COc1ccccc1N1CCN(CC(O)COc2cccc3ccccc23)CC1 (stereo not given) [Naftopidil dihydrochloride]	-0.0568
COc1ccc(CCN(C)CCc2ccc(OC)c(OC)c2)cc1OC [YS-035 hydrochloride]	0.265
CC(C)CC(NC(=O)OCC1c2ccccc2-c2ccccc21)C(=O)O (stereo not given)	0.0242
Clc1cccc(Nc2nnc(-c3ccccc3)c3ccccc23)c1	0.29
CCCCCCN(CCCCCC)C(=O)Cc1c(-c2ccc(F)cc2)[nH]c2ccccc12	0.084
CC(N)(Cc1ccc(O)c(O)c1)C(=O)O (stereo not given)	0.269
CC1=NN(c2ccccc2)C(=O)C1 [Edaravone]	0.377
CC(=O)NCC(=O)N[C@H](CCC(=O)O)C(=O)O [N-Acetylglycyl-D-glutamic acid]	-0.0216
N=C(N)S/C=C\C(=O)O [ZAPA sulfate]	0.0963
NC(=O)c1cccc(N)c1 [3-Aminobenzamide]	0.336
CCOC(=O)C1=C(C)NC(C)=C(C(=O)OC)C1c1cccc([N+](=O)[O-])c1 (stereo not given) [Nitrendipine]	0.107
CN(C)CCCSC(=N)N [Dimaprit dihydrochloride]	0.203
CC(C(O)c1ccc(O)cc1)N1CCC(Cc2ccccc2)CC1 (stereo not given) [Ifenprodil hemitartrate]	-0.219
c1ccc2oc(C3=NCCN3)cc2c1 [2-BFI hydrochloride]	0.0586
